In PubChem BioAssay (EPA / NIEHS):
Calls of active or inactive are those of the source. The calls were made as follows: active = hit-call score of the fitted dose curve at least 0.9, where 1 is the maximum; inactive = score below 0.9.

assay: CCTE_Padilla_ZF_Score.Blood_pooling: CCTE's 144 Hour Post-fertilization zebrafish Assay Score for Blood Pooling, Padilla Lab (AID 2284415)
Description: CCTE_Padilla_ZF_Phenotype_Score is a whole embryo, multiplexed assay using zebrafish ova exposed for 144 hours post fertilization on a 96-well plate.CCTE_Padilla_ZF_Score.Blood_pooling is one of one assay component(s) measured or calculated from the CCTE_Padilla_ZF_Phenotype_Score assay. It is designed to make measurements of zebrafish development as detected with brightfield microscopy of developing zebrafish embryos.Data from the assay component CCTE_Padilla_ZF_Score.Blood_pooling was analyzed into 1 assay endpoints. This assay endpoint, CCTE_Padilla_ZF_Score.Blood_pooling, was analyzed in the positive analysis fitting direction relative to DMSO as the negative control and baseline of activity. Using a type of viability reporter, gain-of-signal activity can be used to understand changes in developmentals as they relate to the whole embryo. To generalize the intended target to other relatable targets, this assay endpoint is annotated to the zebrafish development intended target family, where the subfamily is swim bladder morphogenesis.
Zebrafish husbandry: Wild type adult zebrafish (Danio rerio; undefined outbred stock obtained from Aquatic Research Organisms, Hampton, NH, 03842) were housed in an AAALAC-approved animal facility at 28C with a 14:10 h light: dark cycle (lights on at 08:30 h). Adult fish (2-3 females per male; density = 15-20 adults per tank) were kept in one of several 9-liter (L) flow-through colony tanks (Aquaneering Inc., San Diego, CA). All adults in a colony tank were placed in a 2 L (static) breeding tank (Aquatic Habitats, Apopka, FL) one hour prior to light onset. Typically, adults from two to three colony tanks were mated on the same day. Two hours after light onset the adults were returned to the colony tank. All embryos were gathered from each breeder tank, pooled, and placed in a 28C water bath for 2 h, followed by two washes with 0.06% bleach (v/v) in 10% Hanks' Balanced Salt Solution (13.7 mM NaCl 0.54 mM KCl, 25 uM Na2HPO4, 130 uM CaCl2 100 um MgSO4 and 420 um NaHCO3,), hereafter referred to as Hanks' solution, for 5 min in order to remove any residual bacteria or fungi. Immediately following washing, the embryos were examined, and healthy embryos were separated from dead or unfertilized eggs and moved into fresh Hanks'. Chemical exposures: Zebrafish embryos were exposed in 96-well plates. Between 6- and 8-hours post fertilization (hpf), healthy embryos (with chorions) were transferred, one embryo per well, into 96 well (0.5 mL) microtiter plates (Cell Culture-Treated, Flat-Bottom Microplate 96 well [Corning Costar, Kennebunk, ME; Cat 09-761-145]) filled with 200 uL of Hanks' solution. A random number generator was used to assign the order in which the rows of embryos were plated in 96 well plates each week. After plating, the embryos were dosed with 0.8 uL of the chemical dosing solution then immediately sealed with AlumaSeal II (Excel Scientific Inc, Victorville, CA) to prevent volatilization of the chemicals, and then placed in a leakproof secondary container. These containers were placed in an incubator maintained on a 14:10 h light: dark cycle at 26C for rearing. On 5 dpf, live larvae were gently moved out of the plate with test chemicals and into a new 96 well mesh plate (Millipore Corp., Bedford, MA) with just the Hanks' solution. Once within the mesh well plate, the animals were rinsed with 400 uL of fresh Hanks' three times, and then the plates were covered with a non-adhesive material (Microseal A, BioRad, Hercules, CA), plate lid added, and then plate sides wrapped in Parafilm (PM992, Bermis Company, Neenah, WI), and returned to the incubator. […]

| SMILES | outcome | AC50 |
| --- | --- | --- |
| O=C(O)C(F)(F)C(F)(F)C(F)(F)OC(F)(F)F | inactive | – |
| OCC(O)CC(F)(F)C(F)(F)C(F)(F)C(F)(F)F (stereo not given) | inactive | – |
| OCCCCC(F)(F)C(F)(F)C(F)(F)C(F)(F)F | inactive | – |
| O=C(Cl)C(F)(F)C(F)(F)C(F)(F)C(F)(F)C(F)(F)C(F)(F)F | inactive | – |
| CCN(CCO)S(=O)(=O)C(F)(F)C(F)(F)C(F)(F)C(F)(F)C(F)(F)C(F)(F)C(F)(F)C(F)(F)F | inactive | – |
| NCC(F)(F)C(F)(F)C(F)(F)C(F)(F)C(F)(F)C(F)(F)C(F)(F)C(F)(F)F | inactive | – |
| OCC(F)(F)C(F)(F)C(F)(F)C(F)(F)C(F)(F)C(F)(F)CO | inactive | – |
| O=C(O)C(F)(F)OC(F)(F)C(F)(F)OC(F)(F)C(F)(F)OC(F)(F)F | inactive | – |
| FC(F)(F)C(F)(F)C(F)(F)C(F)(F)C(F)(F)C(F)(F)C(F)(F)CCI | inactive | – |
| NC(=O)C(F)(F)C(F)(F)C(F)(F)F | inactive | – |
| O=C(O)CCC(F)(F)C(F)(F)C(F)(F)C(F)(F)C(F)(F)C(F)(F)C(F)(F)F | inactive | – |
| CO[Si](C)(CCC(F)(F)C(F)(F)C(F)(F)C(F)(F)C(F)(F)C(F)(F)F)OC | inactive | – |
| C=C(C)C(=O)OCC(F)(F)C(F)(F)C(F)(F)C(F)F | inactive | – |
| O=S(=O)(OCC(F)(F)F)C(F)(F)C(F)(F)C(F)(F)C(F)(F)F | – | 33.3 µM (active) |
| O=C(O)C(F)(F)C(F)(F)C(F)(F)C(=O)O | inactive | – |
| NS(=O)(=O)C(F)(F)C(F)(F)C(F)(F)C(F)(F)C(F)(F)C(F)(F)F | inactive | – |
| O=C(O)C(F)(F)C(F)(F)C(F)(F)OC(F)(C(F)(F)F)C(F)(F)F | inactive | – |
| CNS(=O)(=O)C(F)(F)C(F)(F)C(F)(F)C(F)(F)C(F)(F)C(F)(F)C(F)(F)C(F)(F)F | inactive | – |
| O=S(=O)(O)CCC(F)(F)C(F)(F)C(F)(F)C(F)(F)F | inactive | – |
| OCCCC(F)(F)C(F)(F)C(F)(F)C(F)(F)C(F)(F)C(F)(F)C(F)(F)C(F)(F)F | inactive | – |

| SMILES | outcome | AC50 |
| --- | --- | --- |
| C=CC(=O)OCCC(F)(F)C(F)(F)C(F)(F)C(F)(F)F | inactive | – |
| OCC(O)CC(F)(F)C(F)(F)C(F)(F)C(F)(F)C(F)(F)C(F)(F)C(F)(F)C(F)(F)F (stereo not given) | inactive | – |
| CCOC(=O)CC(=O)C(F)(F)C(F)(F)F | inactive | – |
| O=C(O)C(F)(F)C(F)(F)C(F)(F)C(F)(F)C(F)(F)C(F)(F)C(F)F | inactive | – |
| OCC(F)(F)C(F)(F)C(F)(F)CO | inactive | – |
| O=S(=O)(Cl)C(F)(F)C(F)(F)C(F)(F)C(F)(F)C(F)(F)C(F)(F)C(F)(F)C(F)(F)F | inactive | – |
| NCC(F)(F)C(F)(F)C(F)(F)C(F)(F)C(F)(F)C(F)(F)F | inactive | – |
| O=C(O)CCC(F)(F)C(F)(F)C(F)(F)F | inactive | – |
| NC(=O)C(F)(F)C(F)(F)C(F)(F)C(F)(F)C(N)=O | inactive | – |
| O=C(Cl)C(F)(F)C(F)(F)C(F)(F)C(F)(F)C(F)(F)C(F)(F)C(F)(F)F | inactive | – |
| C[Si](Cl)(Cl)CCC(F)(F)C(F)(F)C(F)(F)C(F)(F)C(F)(F)C(F)(F)F | inactive | – |
| C=CC(=O)OCC(F)(F)C(F)(F)C(F)(F)C(F)(F)C(F)(F)C(F)(F)C(F)(F)C(F)F | inactive | – |
| CN(C(=O)C(F)(F)C(F)(F)C(F)(F)F)[Si](C)(C)C | inactive | – |
| COC(F)(C(F)F)C(F)(F)F (stereo not given) | inactive | – |
| O=S(=O)(O)CCC(F)(F)C(F)(F)C(F)(F)C(F)(F)C(F)(F)C(F)(F)C(F)(F)C(F)(F)F | inactive | – |
| NC(=O)C(F)(F)C(F)(F)C(F)(F)C(F)(F)C(F)(F)C(F)(F)C(F)(F)F | inactive | – |
| NC(O)(C(F)(F)F)C(F)(F)F | inactive | – |
| O=C(F)C1(F)C(F)(F)C(F)(F)C(F)(F)C(F)(F)C1(F)F | inactive | – |
| C=CC(=O)OCC(F)(F)C(F)(F)C(F)(F)COC(=O)C=C | inactive | – |
| OCC(F)(F)C(F)(F)C(F)(F)C(F)(F)C(F)(F)C(F)(F)C(F)(F)C(F)(F)CO | inactive | – |
